Screens from PubChem.
An excerpt weighted towards active compounds, which were near 21% of everything screened.
Pf growth 96h = inhibits malaria parasite growth, 96 h; P. falciparum luciferase reporter growth, 96 h; Potency, µM (top dose mostly 28.7 µM), usual class: inhibitors; 320,000 tested, 6.9% active; AID 504834
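P. falciparum expressing integrated firefly luciferase grown in erythrocytes (2% hematocrit, 0.05% parasitemia final) with compounds for 96 hours at 37 C, 5% CO2. Growth inhibition read as loss of luminescence after adding luciferase detection reagent.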
NS1 function inh = influenza NS1 inhibition; Potency, µM (top dose mostly 46.1 µM); 270,000 tested, 0.4% active; AID 2326; calls by dose curve; further: actives are rising curves; nearly all actives have a fitted effect of over 50% in size
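Recovery from NS1-induced slow growth read by OD600 in budding yeast switched to galactose assay medium (pH 6.0, -URA) at 1:100 dilution. Compound 23 nl per well; the matching strain lacking NS1 serves as control.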
Cycloheximide cs = counter-screen for Shiga toxin inhibitors: cycloheximide protein synthesis inhibition; cell reporter, cycloheximide protein synthesis inhibition counterscreen; max response, %; 300,000 tested, 12% active; AID 2314; in the data active means max response mostly above about 13%, no sharp cut-off; inactive means mostly below about 14%; further: read at 38.3 µM for the half of the compounds with a filed dose
Sm TGR block = blocks Schistosoma mansoni thioredoxin glutathione reductase | 360,000 tested, 3% active | AID 485364 | Potency, µM (titrated, usually from 114 µM), most hits filed as inhibitors | purified TGR, DTNB reduction, TNB absorbance 405 nm | Q962Y6; further: nearly all actives have a fitted effect of over 60% in size
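Kinetic colorimetric format: TGR-catalysed, NADPH-driven DTNB reduction monitored via TNB absorbance. Enzyme dispensed at 20 nM; compound exposure 15 min at room temperature before reaction start.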
Shiga inhibitor = blocks Shiga toxin action in Vero cells; Vero cells, Shiga toxin protein synthesis inhibition reporter; inhibition, % at 38.7 µM; 290,000 tested, 9.2% active; AID 2315; in the data active means inhibition mostly above about 28%, no sharp cut-off; inactive means mostly below about 43%
Pf growth 48h = inhibits P. falciparum growth in the first generation, 48 h; P. falciparum luciferase growth in erythrocytes, 48 h; Potency, µM (series often up to 28.7 µM), actives largely listed as inhibitors; 310,000 tested, 5.9% active
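First compound was added to culture medium, then infected red cells at 0.1% parasitemia and 2% hematocrit (final). After incubation at 37 C under 5% CO2, luciferase detection reagent was dispensed and light output recorded.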
Numbers stand for hits; – = inactive; ? = inconclusive; · = not tested or not shown; + = active, no number; [ ] = dose if it differs, or a comment. Unless noted, the call rests on the fitted dose curve; in most records, active means well fitted curve in the direction sought with a large enough effect; inconclusive means small, poorly fitted or top-dose-only effect, or another doubt; inactive means no such curve, though single readings can be large; an effect the other way counts as inactive or inconclusive.

SMILES	Pf growth 96h	NS1 function inh	Cycloheximide cs	Sm TGR block	Shiga inhibitor	Pf growth 48h
Cc1ccc(CNc2c(C=O)c(=O)[nH]c3ccccc23)cc1	?	–	–	–	–	–
CC(OC(=O)c1oc2ccccc2c1COc1ccccc1)C(=O)NC(N)=O (centres undefined)	–	–	–	–	–	–
Cc1ccc(-c2ccc(CCC(=O)O)n2Cc2ccco2)cc1	?	–	–	35.5µM	–	·
CCOC(=O)C1CCN(C(=O)CNC(=O)c2nn(-c3ccc(OC)c(Cl)c3)c(=O)c3ccccc23)CC1	?	–	24.7	–	–	?
O=C(CN1CCCC1)Nc1ccc([N+](=O)[O-])cc1	–	–	–	–	–	–
COc1ccc(N(CC(=O)NCc2ccccc2)C(=O)CCC(=O)Nc2cc(C)ccn2)c(OC)c1	0.47µM	–	–	–	–	1.7µM
Cc1cc(=O)nc2c3ccccc3n(CC(=O)NC(C)c3ccc4c(c3)OCCO4)n12 (centres undefined)	–	–	–	–	–	–
C=C1C(=O)O[C@H]2C1CC[C@@](C)(O)C13C=CC(C)(C21)C1(C3)C(=O)O[C@@H]2C3C(C)=CCC3[C@](C)(O)C[C@H](OC(C)=O)C21 (some centres undefined)	?	–	12.2	–	33.9	–
COc1ccc(-c2nc(SC(C)C(=O)NC3CC3)n[nH]2)cc1 (centres undefined)	?	·	·	–	·	?
Cc1cc(C)n(Cc2ccc(Cl)cc2Cl)c(=O)c1S(=O)(=O)c1ccccc1	?	–	11	–	–	13µM
c1ccc(CNc2ncnc3ccccc23)cc1	–	–	–	–	–	?
Nc1ncnc2nc(N3CCN(CCO)CC3)[nH]c12	·	–	·	·	·	·
CCOC1OC2C(CO)OC(n3cnc4c(N)ncnc43)C2O1 (centres undefined)	4.7µM	–	–	–	–	–
CCOC(=O)c1nnc2cc(-c3ccccc3)nn2c1C	14.7µM	–	28.4	–[11.4 µM]	–	·
Cc1[nH]c2ccc(F)cc2c1CCN(Cc1cccnc1)C(=S)Nc1cccc(F)c1	?	·	–	–	–	13.1µM
CCCn1c(=O)c2c(C(=O)OCC)cc(-c3ccco3)nc2n(CCC)c1=O	1.5µM	–	–	–	–	·
CC(=O)Nc1ccc(OCC(O)Cn2c(C(C)C)nc3ccccc32)cc1 (centres undefined)	2.33µM	–	–	·	–	–
O=[N+]([O-])c1cc(S(=O)(=O)N2CCCCCC2)ccc1Cl	–	–	–	·	–	–
N/C(=N\OC(=O)C12CC3CC(CC(C3)C1)C2)c1ccccc1	–	–	–	–	–	?
CC1=Nc2cc(C(=O)NCCN3CCOCC3)ccc2Sc2c(C)ccc(C)c21	12µM	–	–	–	–	?
COc1cccc([C@@H]2CC=C(C(=O)O)[C@H](c3ccc(F)cc3)N2S(=O)(=O)c2ccc(C)cc2)c1	?	·	·	–	·	?
O=C(O)c1ccc(N2C(=O)c3[nH]nc(-c4ccccc4)c3C2c2cccc(F)c2)cc1 (centres undefined)	·	·	·	–	·	·
O=C(N/N=C/c1cccs1)c1cc(-c2ccc3ccccc3c2)n[nH]1	?	–	39	–	54	?
COc1cc(C)ccc1OCCCOc1ccccc1Br	–	–	64	–	110	–
C/C=C(\C)C(=O)N[C@@H](c1ccccc1)[C@@H](O)C(=O)O[C@H]1C[C@@]2(O)[C@@H](OC(=O)c3ccccc3)C3[C@](C)(C(=O)[C@H](OC(C)=O)C(=C1C)C2(C)C)[C@@H](O)C[C@H]1OC[C@@]31OC(C)=O (some centres undefined)	0.0329µM	–	–	–	–	?
SMILES	Pf growth 96h	NS1 function inh	Cycloheximide cs	Sm TGR block	Shiga inhibitor	Pf growth 48h
COC(=O)c1c(NC(=O)C(=O)N2CCCC2)sc2c1CC(C)(C)OC2	?	–	–	–	–	?
Cc1ccc(C(=O)O/N=C(\N)c2ccc(C(F)(F)F)cn2)cc1	–	–	–	–	–	–[0.00184 µM]
O=[N+]([O-])c1ccc(/C=N/Nc2ccc3ccccc3c2)o1	–	–	58	–	126	–
Cc1ccc(-n2c(SCC(=O)Nc3ccc4c(c3)OCO4)nc3c([nH]c4ccccc43)c2=O)cc1	·	·	·	–	·	·
O=C(Nc1cccc(-c2cnc3ccccc3n2)c1)c1ccco1	–	–	55	–	100	?
Cc1ccccc1NC(=O)CSc1nc(-c2ccco2)nc2cc(=O)[nH]n12	·	·	·	39.8µM	·	·
COc1cc([C@@H]2CC=C(C(=O)O)[C@H](c3ccccc3F)N2S(=O)(=O)c2ccc(C)cc2)cc(OC)c1OC	10µM	·	·	–	·	10µM
O=C(Cc1c(F)cccc1Cl)Nc1ccccc1C(=O)N1CCCCC1	–	·	·	–	·	–
Cc1cc(NC(=O)CCC(=O)N(CC(=O)NC2CCCC2)c2ccc(Cl)cc2)no1	–	–	–	–	–	?
CC1(C)Cc2c(cnn2-c2ccccc2)C(=O)/C1=N\NC(=O)c1ccccc1O	·	–	16	–	–	?
CCOC(=O)C1=C(CS(=O)(=O)c2ccccc2)NC(=O)NC1c1ccccc1OCC (centres undefined)	?	–	–	25µM	–	·
Cc1ccc2[nH]c(=O)c(C(c3nnnn3C(C)(C)C)N(Cc3ccco3)CC3CCCO3)cc2c1 (centres undefined)	?	–	–	–	–	6.57µM
CCOc1ccccc1N1C(=O)CC(=O)NC1=O	–	–	–	?	–	–
Cc1c(C(=O)OCC(=O)Nc2ccc(N3CCOCC3)cc2)oc2ccccc12	–	·	·	–	·	–
COc1ccc(OCc2cc(C(=O)NC3CCOCC3)no2)c2ccccc12	?	–	22.1	?	–	?
Cc1c(CNCc2ccc(Cl)cc2)c(C(=O)O)c(C)n1Cc1ccc(F)cc1	·	·	·	–	·	·
N=C1CCCN1CC(=O)c1ccc(Br)cc1	–	–	46	–	+	–
C=CCSc1nnc2c(n1)OC(c1cccnc1)Nc1ccccc1-2 (centres undefined)	–	–	26.6	–	128.4	–
COc1ccc2c(c1)Cc1sc(NC(=O)c3cccs3)nc1-2	–	–[9.22 µM]	74	–	149	5.9µM
CCC(CC)NC(=O)Cc1ccccc1OC	?	–	–	–	–	·
Cc1cccc(CCNC(=O)c2cc3c(=O)n(C)c4ccccc4c3n2C)c1	·	·	·	–	·	·
O=C(COc1ccc(F)cc1Br)NCc1ccccn1	–	–	48	–	61	–
Oc1c(C(Nc2ccccn2)c2ccccn2)ccc2cccnc12 (centres undefined)	·	–	–	22.4µM	–	2.94µM
Cc1cccc(-n2cc(-c3ccccc3)c3c(N4CCOCC4)ncnc32)c1	?	·	–	–	–	?
C=CCOc1ccc(C2CC(C)=NN2c2ccccc2)cc1 (centres undefined)	–	–	–	–	–	–
SMILES	Pf growth 96h	NS1 function inh	Cycloheximide cs	Sm TGR block	Shiga inhibitor	Pf growth 48h
CSc1ncc(C(=O)Nc2cc(C)ccc2C)c(C)n1	?	–	–	–	–	–
C=CCn1c(=O)c2ccccc2n2c(SCc3nc(N)nc(Nc4ccccc4C)n3)nnc12	?	?	–	–	–	8.3µM
c1ccc2c(CN3CCCCCCC3)c[nH]c2c1	·	–	–	–	–	?
CC(C)C[C@H](NC(=O)c1nc[nH]c1C(=O)N1CCN(C(=O)OC(C)(C)C)CC1)C(=O)OCc1ccccc1	?	–	–	–	–	?
O=C(Cn1cnc2c(cnn2-c2ccc(F)cc2)c1=O)OCc1ccccc1	–	–	–	–	–	·
O=C1CN(C(=O)CSc2nc3cc(Cl)ccc3c(=O)n2Cc2ccccc2)c2ccccc2N1	?	?	–	–	–	3.3µM
